Records with an inconclusive call do not appear. The source made the active and inactive calls. Calls come from the whole dose curve; as a rule, active = well fitted cell-killing curve with a large enough effect; inconclusive = small, poorly fitted or top-dose-only effect, or effect the other way; inactive = flat fitted curve, though single readings scatter.
Assays:
Assay in all cases: Primary qHTS to identify gynecologic anti-cancer compounds using libraries of approved drugs and bioactive compounds (AID 1345084); note: nearly all actives have a fitted effect of over 55% in size
C33A = details: Gynecologic cancer cell panel viability, ATPlite luminescence, 48 h; series mostly up to 57.5 µM
Summary of the method: (§1)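 Five-concentration response, 48 h; readout is ATP-driven luciferase luminescence.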

CAOV3 = details: Gynecologic cancer cell panel viability, ATPlite luminescence, 48 h; series mostly up to 57.5 µM
Summary of the method: as §1

CASKI = details: Gynecologic cancer cell panel viability, ATPlite luminescence, 48 h; series mostly up to 57.5 µM
Summary of the method: as §1

Es-2 = details: Gynecologic cancer cell panel viability, ATPlite luminescence, 48 h; series mostly up to 57.5 µM
Summary of the method: as §1

HeLa = details: Gynecologic cancer cell panel viability, ATPlite luminescence, 48 h; series mostly up to 57.5 µM
Summary of the method: as §1

Hek293T = details: Gynecologic cancer cell panel viability, ATPlite luminescence, 48 h, control line for the selectivity index; series mostly up to 57.5 µM
Summary of the method: as §1

JEG-3 = details: Gynecologic cancer cell panel viability, ATPlite luminescence, 48 h; series mostly up to 57.5 µM
Summary of the method: as §1

OV90 = details: Gynecologic cancer cell panel viability, ATPlite luminescence, 48 h; series mostly up to 57.5 µM
Summary of the method: as §1

PA-1 = details: Gynecologic cancer cell panel viability, ATPlite luminescence, 48 h; series mostly up to 57.5 µM
Summary of the method: as §1

SKOV3 = details: Gynecologic cancer cell panel viability, ATPlite luminescence, 48 h; series mostly up to 57.5 µM
Summary of the method: as §1

Tov-21-G = details: Gynecologic cancer cell panel viability, ATPlite luminescence, 48 h; series mostly up to 57.5 µM
Summary of the method: as §1

Tov112D = details: Gynecologic cancer cell panel viability, ATPlite luminescence, 48 h; series mostly up to 57.5 µM
Summary of the method: as §1

Measured: Potency

Cc1c(NC(=O)N2CCOCC2)ccc2c1c1ccccc1n2C(C)C
inactive: all assays above

C=C(C)C1Cc2c(ccc3c2OCC(c2ccc(O)cc2O)C3)O1 (configuration not stated)
inactive: all assays above

COC(=O)C1=COC(O[C@@H]2O[C@H](CO)[C@@H](O)[C@H](O)[C@H]2O)[C@@H]2[C@@](C)(O)[C@@H](OC(=O)/C=C/c3ccccc3)C[C@]12O (some centres not stated)
inactive: all assays above

O=C(Cc1ccccc1)OC[C@H]1O[C@H](O[C@H]2O[C@H](CO)[C@@H](O)[C@H](O)[C@H]2O)[C@H](O)[C@@H](O)[C@@H]1O
inactive: all assays above

NC[C@H]1CCC[C@@H](CNC(=O)[C@@H](Cc2c[nH]c3ccccc23)NC(=O)N2CCC3(C=Cc4ccccc43)CC2)C1
inactive: all assays above

COC(=O)C(CC1(O)c2ccccc2N2C(=O)C(C)(C)N(O)C21)n1cnc2ccccc2c1=O (configuration not stated)
inactive: all assays above

CS(=O)(=O)c1ccccc1N1CCN(c2nc3c(c(=O)[nH]2)CSCC3)CC1
inactive: all assays above

C/C(=C\CO)CC/C=C(\C)C(=O)O[C@@H]1O[C@H](CO)[C@@H](O)[C@H](O)[C@H]1O
inactive: all assays above

CC(C)=CCc1c(O)cc2oc3cc(C)cc(O)c3c2c1C
inactive: all assays above

CC(O)C1CCC2C3CCC4CC(OC5OC(C(=O)O)C(O)C(O)C5O)CCC4(C)C3CCC12C (configuration not stated)
inactive: all assays above

CC(=O)OC(C)C(C)(O)C(=O)O[C@@H]1CC[C@]2(C)CC(=O)C(=C(C)C)C[C@H]2[C@]1(C)OC(C)=O (some centres not stated)
inactive: all assays above

C=C1CCC2C(C)(C)CC(O)CC2(C)C1CCC(C)CC(=O)O (configuration not stated)
inactive: all assays above

COC(=O)C(CC1(OC(=O)C(C)C)c2ccccc2N2C(=O)C(C)(C)N(O)C21)n1cnc2ccccc2c1=O (configuration not stated)
inactive: all assays above

CC1=CC(=O)CC(C)(C)C1CO[C@@H]1O[C@H](CO)[C@@H](O)[C@H](O)[C@H]1O (some centres not stated)
inactive: all assays above

CC(=O)O[C@@H]1C[C@@H](C)[C@](O)(CCC2=CC(=O)OC2)[C@@]2(C)CCCC(C)(C)C12 (some centres not stated)
inactive: all assays above

O=C(/C=C/c1ccc(O)cc1)OC[C@H]1O[C@@H](O/C(=C\c2ccccc2)C(=O)O)[C@H](O)[C@@H](O)[C@@H]1O
inactive: all assays above

— PubChem BioAssay (NCATS)
